As a reminder, the inhibition is the change of the read-out against control, counted positive when it falls.

Molecules are shown by their SMILES. In all, about 2,300 compounds went through this assay and about 1,100 (48%) were called active. The set was probably picked from earlier hits. This is one part of the list. Measured potencies and affinities stand elsewhere. Unmarked numbers belong to inactive results. How the calls were made is not given here.

The source of these data is PubChem BioAssay AID2384 (Southern Research Specialized Biocontainment Screening …, 2010).

This experiment in a line: S. typhi counter-screen signal inhibition – fluorescence, 4 h, counter-screen for PhoP regulon inhibitor project, dose response (AID 2384). The note with it: S. typhi GFP reporter counter-screen; series mostly up to 150 µM; inhibition: at the top concentration. (The purpose of a counterscreen is to sort out artefacts and off-target activity.)
Turning to `COC(=O)c1cc2sccc2n1Cc1nc(-c2ccc(OC)cc2)oc1C`, the “inhibition” value was -18.1%.

Take `O=C(CSc1nc2ncc(Cl)cc2[nH]1)NCC(=O)Nc1ccc(F)c(F)c1F`: the “inhibition” value is 36%.

On to `Nc1ncnc2nc(SCC(=O)Nc3cccc(C(F)(F)F)c3)[nH]c12`, for which the “inhibition” value is -1.35%.

In the case of `c1cncc(CSc2ccc(-c3cccs3)nn2)c1`, the “inhibition” value is 3.59%.

`COc1ccc(CNc2nc3ccccc3n2C)c(O)c1`: the “inhibition” value was 9.23%.

With `CCN(CC)S(=O)(=O)c1ccc(/C(O)=C(\C#N)c2nc3ccccc3n2C)cc1`, the “inhibition” value is -35.8%.

With `Cn1c(-c2ccc(CN3CCCCC3)o2)nc2ccccc21`, the “inhibition” value was 5.64%.

Consider `CC1=C(c2ccccc2)SC2=NCCN21`, for which the “inhibition” value was 12.6%.

Consider `COCc1[nH]nc2c1C(c1c(F)cccc1Cl)C(C#N)=C(N)O2` (centres undefined), for which the “inhibition” value was 14.4%.

As to `CC1(C)CC(N2CCN(c3ccccc3)CC2)=CC(=[N+]2CCCC2)C1`, the “inhibition” value was -5.38%.

With `CC1CCC[C@H](O)CCCCCc2cc(O)cc(O)c2C(=O)O1` (some centres undefined), the “inhibition” value is 6.87%.

Turning to `CC1=C(C#N)CCC(=O)N1Cc1c(C)cc(C)cc1C`, the “inhibition” value was -4.03%.

For `Nn1cnnc1N/N=C\c1ccc(-c2ccccc2[N+](=O)[O-])o1`, the “inhibition” value is 5.18%.

With `O=[N+]([O-])c1ccc(/C=N/NC(=S)Nc2ccc(Cl)cc2Cl)s1`, the “inhibition” value is 35.1%.

`COc1ccc(CNC(=O)CCC(=O)N2C[C@H]3C[C@H](C2)c2cccc(=O)n2C3)cc1`: the “inhibition” value was 13%.

For the compound `Cc1cc(NS(=O)(=O)c2ccc(NC(=O)C(C)Oc3ccc4c(C)cc(=O)oc4c3)cc2)no1` (centres undefined), the “inhibition” value was 15.6%.

`COc1cc(OC)nc(NC(=O)C(C)C)n1`: the “inhibition” value is -27%.

Take `CCNc1nc(N)nc(Oc2ccc(OCCOc3ccc(Cl)cc3Cl)nn2)n1`: the “inhibition” value was -7.02%.

As for `COc1cc(/C=C/C(=O)O)cc2c1OCCO2`, the “inhibition” value is 1.36%.

`CCCC(CCC)C(=O)NCCN1CCOCC1`: the “inhibition” value is 9.01%.

Consider `CCn1nccc1C(=O)Nc1cc(Cl)cc(Cl)c1`, for which the “inhibition” value was 16.1%.

In the case of `CCOC(=O)/C=C1/N(C)c2ccccc2C1(C)C`, the “inhibition” value was -0.1%.

As for `O=Cc1ccc(O)cc1O`, the “inhibition” value is 12.6%.

Consider `CCCOc1ccc(-c2cn3ccccc3n2)cc1`, for which the “inhibition” value is 27.4%.

Regarding `Cc1ccc(-c2noc(CN3CCCCC3)n2)cc1`, the “inhibition” value is -23.5%.

Regarding `Cc1ccc2nsnc2c1S(=O)(=O)NCc1ccc2c(c1)OCO2`, the “inhibition” value is -30.8%.

For the compound `Cc1[nH]nc2c1C(c1ccc(-c3ccccc3C#N)o1)C(C#N)=C(N)O2` (centres undefined), the “inhibition” value is -6.53%.

On to `O=C(NCc1cccnc1)c1ccc(COc2ccc(Cl)cc2)cc1`, for which the “inhibition” value was -28.3%.

For the compound `COc1ccc(NC(=O)CN(C)S(=O)(=O)c2ccc(Cl)cc2)cc1Cl`, the “inhibition” value was -14.6%.

Take `Cn1cc(S(=O)(=O)NCC2CCCO2)c(=O)n(C)c1=O` (centres undefined): the “inhibition” value is 19.2%.

As to `C[C@]1(OC(=O)/C=C/c2ccccc2)C[C@@H](O)[C@]2(O)C=CO[C@@H](O[C@@H]3O[C@H](CO)[C@@H](O)[C@H](O)[C@H]3O)[C@@H]21`, the “inhibition” value is 6.78%.

For `O=C(/C=C/c1ccco1)NC(=S)Nc1cccc(-c2nc3ccccc3o2)c1`, the “inhibition” value was -13.3%.

Take `O=C(/C=C/c1ccccc1)NNC(=O)c1ccco1`: the “inhibition” value was -2.38%.

Regarding `CC(=O)c1cccc(NC(=S)NNC(=O)c2ccco2)c1`, the “inhibition” value was 21.6%.

With `O=C(NC(=S)Nc1c(F)cc(F)cc1Br)c1ccc2c(c1)OCCO2`, the “inhibition” value was -19%.

`COc1ccc(C(C(=O)Nc2ccc(C(C)C)cc2)N(Cc2ccco2)C(=O)CC2NC(=O)NC2=O)cc1` (centres undefined): the “inhibition” value is -0.89%.

For `Nc1nc(=S)c2[nH]cnc2[nH]1`, the “inhibition” value was 32.3%.

Take `COc1ccc(C2C3=C(CC(C)(C)CC3=O)Nc3cc4c(cc32)OCO4)cc1` (centres undefined): the “inhibition” value is -48.3%.

For `O=C(CSc1ccccc1)N1CCC(N2CCC(C(=O)N3CCCC3)CC2)CC1`, the “inhibition” value is -12.2%.

As to `C[C@@H](C(=O)NC1CCCC1)N1C(=O)N2CCc3c([nH]c4ccccc34)[C@@]2(C)C1=O`, the “inhibition” value is -17.4%.

Turning to `CCOC(=O)c1cccc(NC(=O)C2CCC(CNc3c(N4CCOCC4)c(=O)c3=O)CC2)c1` (centres undefined), the “inhibition” value is -22.3%.

Regarding `COc1ccc(C(=O)N2CCN(C(=O)Cc3ccccc3)CC2)cc1OC`, the “inhibition” value is -1.09%.

Regarding `CCN1CCN(c2cc(C)c3cc(NC(=S)N4CCN(c5ccccc5F)CC4)ccc3n2)CC1`, the “inhibition” value is 35.7%.

Regarding `O=C(c1cccs1)N1CCC(N2CCN(c3ccccc3)CC2)CC1`, the “inhibition” value was -17.6%.

Take `CCc1ccc(C(=O)CC2(O)C(=O)N(CN3CCOCC3)c3ccccc32)cc1` (centres undefined): the “inhibition” value was 13.2%.

On to `O=C(C[n+]1cn(C(F)F)c2ccccc21)c1ccc(Br)cc1`, for which the “inhibition” value was -14.8%.

As for `CC(=O)C1=C(O)C(=O)N(CCN2CCOCC2)C1c1ccccc1` (centres undefined), the “inhibition” value was 10.7%.

Regarding `CCN1CCN(C2=C(NS(=O)(=O)c3ccc(Br)cc3)C(=O)c3ccccc3C2=O)CC1`, the “inhibition” value is 17.3%.

With `Cn1c(=NC(=O)COc2ccccc2)sc2cccc(F)c21`, the “inhibition” value was 0.24%.

As to `Cc1cc(NC(=O)/C=C/C(=O)N(c2ccccc2C)C(C(=O)NC2CCCC2)c2ccc(F)cc2)no1` (centres undefined), the “inhibition” value was 6.86%.

Turning to `CC(=O)c1c(N2CCN(c3cccc(Cl)c3)CC2)nc(=S)n(-c2ccccc2)c1C`, the “inhibition” value is -38.1%.

Consider `CCOC(=O)c1ccc(NC(=O)CSC(=S)N2CCOCC2)cc1`, for which the “inhibition” value was -22.6%.

Regarding `Cc1cnc(C(=O)OCC(=O)Nc2cccc(Cl)c2)cn1`, the “inhibition” value was 0.83%.

In the case of `O=C(Nc1ccc(Cl)cc1)N1CCOC12CCC1(CC2)OCCO1`, the “inhibition” value was 7.84%.

Turning to `O=C(COc1ccc(Cl)cc1)Nc1cccc(-c2ccc3nncn3n2)c1`, the “inhibition” value is -14.3%.

Regarding `Cc1ccc(NC(=O)c2cc(NC(=O)CCCC(=O)O)ccc2Cl)cc1Cl`, the “inhibition” value is -19.6%.

Consider `NC(=O)SCC(=O)Nc1ccc(Cl)c(Cl)c1`, for which the “inhibition” value was 32%.

Take `CCc1cccc(NC(=O)CSC2=NS(=O)(=O)c3ccccc32)c1`: the “inhibition” value is 7.63%.

Turning to `O=C(Cc1ccccc1)NCC(=O)Nc1cccc(Cl)c1`, the “inhibition” value is 6.95%.
